By inhibition is commonly meant the drop in the measured response relative to a control, in per cent.

19 compounds from PubChem BioAssay can be followed below.

The nature of assay [1]: antimalarial activity against Dd2 strain (AID 2302;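 active = growth inhibition above 50% at the single 2 µM test dose, taken to imply half-maximal potency below 2 µM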;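 note: 0% = DMSO untreated growth and 100% = chloroquine plus artemisinin killed control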). The following applies: P. falciparum Dd2 in RBCs, LDH growth readout, 72 h; at 2 µM; stronger effect = higher value.
A short description of assay [2]: human hepatoma cell viability loss – ATP luminescence, cytotoxicity control for P. falciparum antimalarial project, primary screen (AID 2303;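 active = inhibition above 50%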;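 note: 0% = DMSO wells and 100% = digitonin-killed cells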). The following applies: HepG2 viability, 24-48 h, at 10 µM, stronger effect = higher value.
In assay [3] the target is L-lactate dehydrogenase (Plasmodium falciparum (isolate CDC / Honduras)) (UniProt Q27743). Kind of assay: PfLDH activity inhibition – cell lysate, 3D7 strain, counter-screen for P. falciparum growth inhibition project (AID 2304).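 Note: 0% = vehicle and 100% = reference inhibitor.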 Particulars: P. falciparum 3D7 crude extract, LDH APAD/NBT absorbance; at 2 µM; stronger effect = higher value.
Assay [4] is described as follows: inhibition of 3D7 malaria parasite growth – strain 3D7 (AID 2306).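 Note: 0% = DMSO wells and 100% = chloroquine plus artemisinin control wells.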 Particulars: P. falciparum 3D7 erythrocytic growth, LDH absorbance, 72 h; at 2 µM; stronger effect = higher value.
Assay [5] concerns the target Calcium-dependent protein kinase 1 (Plasmodium falciparum (isolate 3D7)) (UniProt P62344). Description: PfCDPK1 kinase inhibitors, biochemical, TCAMS library (AID 1159585; cut-off not given, nearly all actives have IC50 up to about 0.98 µM;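 note: inhibitors leave more ATP so luminescence rises with inhibition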). Particulars: recombinant PfCDPK1, Kinase-Glo ATP depletion luminescence.
The target of assay [6] is Plasmodium falciparum protein kinase 6 (PK6, PF3D7_1337100) (UniProt Q8IDW1). Description: PfPK6 kinase inhibitors, biochemical, TCAMS library (AID 1159586). The following applies: recombinant PfPK6, Kinase-Glo ATP depletion luminescence. On the technique in general: Kinase-Glo reads ATP consumption through a luciferase reaction.
Assay [7] addresses Protein kinase 7 (PK7), Plasmodium falciparum 3D7 (PF3D7_0213400) (UniProt Q7YTF7). Description: inhibition of Plasmodium PK7 catalytic activity – biochemical, TCAMS antimalarial set, Kinase-Glo luminescence (AID 1159587). The following applies: recombinant PfPK7, Kinase-Glo ATP depletion luminescence.
Assay [8] deals with Calcium-dependent protein kinase 4 (Plasmodium falciparum (isolate 3D7)) (UniProt Q8IBS5). Description: PfCDPK4 kinase inhibitors, biochemical, TCAMS library (AID 1159588; cut-off not given, nearly all actives have IC50 up to about 0.91 µM). Particulars: recombinant PfCDPK4, Kinase-Glo ATP depletion luminescence.

For some assays here: Results with a measured potency or affinity are listed apart. Activity calls are given as the source filed them. Unless noted, the rule behind the calls is not given here.

Protein kinase 7 (PK7), Plasmodium falciparum 3D7 (PF3D7_0213400), sequence (Q7YTF7 1-343): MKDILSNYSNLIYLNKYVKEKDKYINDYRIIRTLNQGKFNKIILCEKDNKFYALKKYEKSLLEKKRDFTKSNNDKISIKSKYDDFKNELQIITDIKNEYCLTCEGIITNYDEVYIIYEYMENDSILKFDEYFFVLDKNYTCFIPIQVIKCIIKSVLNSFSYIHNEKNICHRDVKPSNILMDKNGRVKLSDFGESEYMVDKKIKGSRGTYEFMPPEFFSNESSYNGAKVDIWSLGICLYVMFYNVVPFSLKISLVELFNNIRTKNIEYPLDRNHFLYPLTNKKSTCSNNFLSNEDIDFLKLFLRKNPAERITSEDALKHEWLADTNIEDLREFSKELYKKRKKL
Calcium-dependent protein kinase 1 (Plasmodium falciparum (isolate 3D7)), sequence (P62344 whole entry, looked up): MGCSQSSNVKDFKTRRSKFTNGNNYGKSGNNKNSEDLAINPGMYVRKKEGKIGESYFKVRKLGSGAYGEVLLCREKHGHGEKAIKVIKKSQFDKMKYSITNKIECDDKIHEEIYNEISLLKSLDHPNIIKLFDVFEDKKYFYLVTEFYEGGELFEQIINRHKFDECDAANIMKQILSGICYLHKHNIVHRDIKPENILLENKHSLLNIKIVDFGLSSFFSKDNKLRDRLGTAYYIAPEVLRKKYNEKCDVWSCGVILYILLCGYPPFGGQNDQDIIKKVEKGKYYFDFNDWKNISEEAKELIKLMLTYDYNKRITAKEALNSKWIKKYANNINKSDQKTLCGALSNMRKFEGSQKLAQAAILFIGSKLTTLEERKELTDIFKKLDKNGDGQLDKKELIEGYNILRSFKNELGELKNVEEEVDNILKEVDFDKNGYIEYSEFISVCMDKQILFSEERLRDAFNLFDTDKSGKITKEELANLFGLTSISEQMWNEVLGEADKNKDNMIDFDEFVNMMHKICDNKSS
Plasmodium falciparum protein kinase 6 (PK6, PF3D7_1337100), sequence (Q8IDW1 1-305): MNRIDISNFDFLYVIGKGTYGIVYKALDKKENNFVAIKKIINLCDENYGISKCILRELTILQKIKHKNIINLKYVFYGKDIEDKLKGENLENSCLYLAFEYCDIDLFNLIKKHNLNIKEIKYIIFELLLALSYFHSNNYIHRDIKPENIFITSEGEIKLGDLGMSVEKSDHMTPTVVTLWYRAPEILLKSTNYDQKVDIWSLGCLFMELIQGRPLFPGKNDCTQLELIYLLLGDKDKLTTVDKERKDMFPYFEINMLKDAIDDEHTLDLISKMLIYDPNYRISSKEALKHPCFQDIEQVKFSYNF
Calcium-dependent protein kinase 4 (Plasmodium falciparum (isolate 3D7)), sequence (Q8IBS5 whole entry, looked up): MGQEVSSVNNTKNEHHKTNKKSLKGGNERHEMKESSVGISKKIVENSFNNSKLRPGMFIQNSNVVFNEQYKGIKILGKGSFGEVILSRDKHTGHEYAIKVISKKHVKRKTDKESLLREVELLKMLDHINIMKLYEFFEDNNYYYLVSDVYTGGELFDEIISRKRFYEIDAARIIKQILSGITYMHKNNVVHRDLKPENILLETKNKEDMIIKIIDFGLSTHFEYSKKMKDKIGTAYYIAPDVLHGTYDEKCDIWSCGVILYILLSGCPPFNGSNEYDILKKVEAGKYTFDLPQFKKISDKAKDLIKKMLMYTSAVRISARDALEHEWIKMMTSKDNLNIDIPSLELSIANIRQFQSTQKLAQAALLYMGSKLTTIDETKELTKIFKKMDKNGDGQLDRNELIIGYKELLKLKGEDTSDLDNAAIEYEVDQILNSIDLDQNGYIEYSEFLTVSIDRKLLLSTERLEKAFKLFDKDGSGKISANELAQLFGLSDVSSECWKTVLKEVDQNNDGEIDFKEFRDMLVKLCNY
L-lactate dehydrogenase (Plasmodium falciparum (isolate CDC / Honduras)), sequence (Q27743 whole entry, looked up): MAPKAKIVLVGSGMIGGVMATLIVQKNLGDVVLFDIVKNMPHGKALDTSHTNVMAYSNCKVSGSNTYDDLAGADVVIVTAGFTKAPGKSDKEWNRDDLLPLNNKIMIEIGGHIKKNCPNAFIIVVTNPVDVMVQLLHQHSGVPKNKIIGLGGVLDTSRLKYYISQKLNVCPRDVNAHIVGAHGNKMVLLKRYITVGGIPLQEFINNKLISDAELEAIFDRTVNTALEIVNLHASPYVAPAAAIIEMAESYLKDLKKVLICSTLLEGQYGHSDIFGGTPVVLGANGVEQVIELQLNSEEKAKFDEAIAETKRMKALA

As to `COc1ccc(CN2CCN(C(=O)c3cccs3)CC2)c(O)c1`, the growth inhibition in assay [1] was 2% (inactive); in assay [4] it was 97% (active). Moreover, the inhibition was 7% (inactive) in assay [2] and 2% (inactive) in assay [3]. Further, the outcome in assay [5], in assay [6], in assay [7] and in assay [8] was inactive.
Turning to `CCOc1c(OC)ccc2c1CCN(CCN1CCC(CNC(=O)c3ccc(-c4ccc(C#N)cc4)cc3)CC1)C2`, the growth inhibition in assay [1] was 61% (active); in assay [4], 92% (active). Moreover, the inhibition was 45% (inactive) in assay [2] and 7% (inactive) in assay [3]. In addition, the result in assay [5], in assay [6], in assay [7] and in assay [8] was inactive.
Turning to `Cc1ccc(NC(=O)Nc2ccccc2)cc1-c1ccc(C(=O)Nc2ccncc2)cc1`, the growth inhibition in assay [1] is 52% (active); in assay [4], 99% (active). Besides, the inhibition in assay [2] is 67% (active); in assay [3], 0% (inactive). The result in assay [5], in assay [6], in assay [7] and in assay [8] was inactive.
As for `CN(Cc1ccccc1)C1CCN(c2cc(NC(=O)c3cccc(F)c3)ccn2)CC1`, the results for the growth inhibition in assay [1] and in assay [4] were 3% (inactive) and 93% (active), respectively. In addition, the inhibition in assay [2] was 2% (inactive); in assay [3], -2% (inactive). The outcome in assay [5], in assay [6], in assay [7] and in assay [8] was inactive.
Consider `O=c1cc(NCCCNCc2scc(I)c2I)[nH]c2ccccc12`, for which the values for the growth inhibition in assay [1] and in assay [4] were 73% (active) and 100% (active), respectively. The inhibition in assay [2] is -16% (inactive); in assay [3], -1% (inactive). For the same compound, the result in assay [5], in assay [6], in assay [7] and in assay [8] was inactive.
As to `Nc1nc(N)c2c(ccc3c2ccn3Cc2ccccn2)n1`, the growth inhibition in assay [1] was 94% (active); in assay [4], 90% (active). For the same compound, the inhibition in assay [2] is 66% (active); in assay [3], -1% (inactive). The result in assay [5], in assay [6], in assay [7] and in assay [8] was inactive.
`COc1ccc2nc(C)cc(NC3Cc4ccccc4C3)c2c1`: the values for the growth inhibition in assay [1] and in assay [4] were 13% (inactive) and 98% (active), respectively. For the same compound, the inhibition was 20% (inactive) in assay [2] and 5% (inactive) in assay [3]. The result in assay [5], in assay [6], in assay [7] and in assay [8] was inactive.
For `COc1ccc(CNc2nc(NCCc3ccccc3)c3cc(OC)c(OC)cc3n2)cc1OC`, the values for the growth inhibition in assay [1] and in assay [4] were 101% (active) and 100% (active), respectively. Moreover, the inhibition in assay [2] was 48% (inactive); in assay [3], 3% (inactive). Further, the result in assay [5], in assay [6], in assay [7] and in assay [8] was inactive.
`Fc1ccc2nc(-c3cccc(-c4cccc(CNCCN5CCNCC5)c4)c3)[nH]c2c1`: the growth inhibition in assay [1] is 4% (inactive); in assay [4], 94% (active). The inhibition in assay [2] was 18% (inactive); in assay [3] it was -9% (inactive). In addition, the outcome in assay [5], in assay [6], in assay [7] and in assay [8] was inactive.
`O=C(c1ccc(Br)o1)N1N=C(c2cccs2)CC1c1ccc(Br)cc1` (configuration not stated): the growth inhibition in assay [1] was 45% (inactive); in assay [4], 96% (active). In addition, the results for the inhibition in assay [2] and in assay [3] were 5% (inactive) and -4% (inactive), respectively. For the same compound, the outcome in assay [5], in assay [6], in assay [7] and in assay [8] was inactive.
For the compound `Cc1cc(NC(=O)NCCN2CCC(NC(=O)c3ccc(F)cc3)CC2)c2ccccc2n1`, the growth inhibition was 76% (active) in assay [1] and 99% (active) in assay [4]. Besides, the values for the inhibition in assay [2] and in assay [3] were -6% (inactive) and -2% (inactive), respectively. For the same compound, the result in assay [5], in assay [6], in assay [7] and in assay [8] was inactive.
For the compound `COC(=O)c1ccc(CN2CCC(N(Cc3cccc(Oc4ccccc4)c3)S(=O)(=O)c3ccc(NC(C)=O)cc3)CC2)cc1`, the growth inhibition in assay [1] was 86% (active); in assay [4], 82% (active). Also, the inhibition in assay [2] was -1% (inactive); in assay [3], -6% (inactive). Besides, the result in assay [5], in assay [6], in assay [7] and in assay [8] was inactive.
`COc1ccc2ccccc2c1C=NNc1ccnc2ccc(F)cc12`: the values for the growth inhibition in assay [1] and in assay [4] were 10% (inactive) and 87% (active), respectively. Besides, the values for the inhibition in assay [2] and in assay [3] were 11% (inactive) and -2% (inactive), respectively. Also, the outcome in assay [5], in assay [6], in assay [7] and in assay [8] was inactive.
As to `CC(=O)Nc1csc(-c2cnc(/C=C(\C)C[C@@H]3OC[C@H](C[C@@H]4O[C@H]4[C@@H](C)[C@H](C)O)[C@@H](O)[C@H]3O)o2)c1`, the values for the growth inhibition in assay [1] and in assay [4] were 8% (inactive) and 94% (active), respectively. The inhibition in assay [2] is 1% (inactive); in assay [3], 0% (inactive). Also, the result in assay [5], in assay [6], in assay [7] and in assay [8] was inactive.
In the case of `COc1ccc(Cn2cncc2CN(CCC(C)C)C(=O)c2ccc(Cl)nc2Cl)cc1`, the growth inhibition in assay [1] is 61% (active); in assay [4] it was 87% (active). The values for the inhibition in assay [2] and in assay [3] were 19% (inactive) and -1% (inactive), respectively. Moreover, the result in assay [5], in assay [6], in assay [7] and in assay [8] was inactive.
In the case of `CC(C)COc1ccc2ccccc2c1CNCCCCCCNCc1c(OCC(C)C)ccc2ccccc12`, the growth inhibition in assay [1] was 95% (active); in assay [4], 90% (active). For the same compound, the inhibition was 99% (active) in assay [2] and 2% (inactive) in assay [3]. Further, the result in assay [5], in assay [6], in assay [7] and in assay [8] was inactive.
Consider `O=C(Nc1ccc(Cn2nc(Cl)c(N3CCCNCC3)cc2=O)cc1)c1ccc(-c2ccccc2)cc1`, for which the growth inhibition in assay [1] was 35% (inactive); in assay [4] it was 87% (active). Moreover, the inhibition in assay [2] is 93% (active); in assay [3], 0% (inactive). Besides, the result in assay [5], in assay [6], in assay [7] and in assay [8] was inactive.
Consider `CCc1cn2c3c(cc(C(=O)N[C@@H](Cc4ccccc4)[C@H](O)CNC4CCC4)cc13)N(C)S(=O)(=O)CC2`, for which the growth inhibition in assay [1] and in assay [4] was 98% (active) each time. Besides, the inhibition in assay [2] is -4% (inactive); in assay [3], -3% (inactive). Further, the result in assay [5], in assay [6], in assay [7] and in assay [8] was inactive.
For `CCCc1ccc(NC(=O)c2ccc(CN3CCCN(CC4CCCCC4)CC3)cc2)cc1`, the growth inhibition was 41% (inactive) in assay [1] and 95% (active) in assay [4]. Further, the inhibition in assay [2] was 49% (inactive); in assay [3], -7% (inactive). Moreover, the result in assay [5], in assay [6], in assay [7] and in assay [8] was inactive.
